Assay [1] is described as follows: ATG_CMV_CIS: Attagene CIS-FACTORIAL HepG2 Assay for human CMV (Internal Marker) (AID 2282928).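 Also: endpoint acts as a background internal control marker rather than a target.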 The following applies: HepG2 CMV promoter reporter, transcription factor profiling; actives raise or lower the signal. In a few lines:
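24 h chemical treatment, HepG2 with transient multi-reporter transfection; RNA → oligo(dT) RT → PCR → 6-FAM extension → HpaI digest → CE fluorescence. Bidirectional fit, DMSO negative control.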

Assay [2] can be described thus: ATG_ISRE_CIS: Attagene CIS-FACTORIAL HepG2 Assay for human Interferon Regulatory Factor 1 (IRF1) binding to an Interferon-Stimulated Response Element (ISRE) (AID 2282948). To be noted: HepG2 ISRE cis-reporter (Attagene), mRNA transcription readout; actives raise or lower the signal. The method, boiled down:
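Multiplexed mRNA reporter readout in human liver HepG2 cells: cis-element-driven reporters transfected, compound added for 24 h, transcripts amplified, fluorescently labelled and sized by capillary electrophoresis; curve fitting bidirectional against DMSO.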

A short description of assay [3]: ATG_M_32_CIS: Attagene CIS-FACTORIAL HepG2 Assay for M32 Transcription Factor (Internal Marker) (AID 2282949).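 Also: background control marker of the multiplexed CIS panel rather than a real target.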 The following applies: HepG2 Attagene cis-factorial M32 reporter, mRNA; actives raise or lower the signal. The method, boiled down:
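HepG2 human liver cells transiently transfected with cis-promoter-driven multiple reporter transcription units, dosed 24 h. Reporter mRNA quantified by RT-PCR, FAM-labelled primer extension, HpaI digest and capillary electrophoresis; bidirectional fit versus DMSO baseline.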

Assay [4] addresses Hepatocyte nuclear factor 6 (Homo sapiens) (UniProt Q9UBC0). Nature of the assay: ATG_HNF6_CIS: Attagene CIS-FACTORIAL HepG2 Assay for human Hepatocyte Nuclear Factor 6 (HNF6) (AID 2282952). The following applies: HepG2 Attagene cis-factorial HNF6 reporter transcription; actives raise or lower the signal. In a few lines: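 Endogenous factor activity read in transiently transfected HepG2 via promoter-regulated reporter transcripts. RNA harvested 24 h post-dosing, reverse-transcribed, PCR-amplified, FAM-labelled, HpaI-digested and resolved by capillary electrophoresis; fitted in both directions against DMSO.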

The target in assay [5] is Signal transducer and activator of transcription 3 (Homo sapiens) (UniProt P40763). Briefly: ATG_STAT3_CIS: Attagene CIS-FACTORIAL HepG2 Assay for human Signal Transducer and Activator of Transcription 3 (STAT3) (AID 2282963). The following applies: HepG2, Attagene cis-factorial STAT3 reporter transcription; actives raise or lower the signal. The method, boiled down: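 HepG2, MRTU-transfected, 24 h dosing. RNA → RT → PCR → FAM label → HpaI → CE. Bidirectional fit vs DMSO.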

The nature of assay [6]: ATG_TA_CIS: Attagene CIS-FACTORIAL HepG2 Assay for human TA Basal Promoter (AID 2282964). The following applies: HepG2 Attagene CIS-factorial TA basal promoter reporter; actives raise or lower the signal. The method, boiled down:
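Transfected HepG2, 24 h compound exposure; RNA → RT-PCR → FAM primer extension → HpaI cut → CE fluorescence. Gain/loss-of-signal fitted against DMSO negative control. Background-control readout.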

Assay [7] in a line: ATG_TCF_b_cat_CIS: Attagene CIS-FACTORIAL HepG2 Assay for human T-Cell-Factor with beta-catenin (TCF/b-cat) (AID 2282965). The following applies: HepG2 TCF/beta-catenin cis-reporter transcription, actives raise or lower the signal. The method, boiled down: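 HepG2 cells transiently transfected with multiple cis-promoter-regulated reporter transcription units, so endogenous transcription factor activity is measured. Reporter mRNA read 24 hours after dosing by RT-PCR, fluorescent labelling and capillary electrophoresis; bidirectional fitting against DMSO.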

The nature of assay [8]: ATG_TAL_CIS: Attagene CIS-FACTORIAL HepG2 Assay for human TAL Basal Promoter (AID 2282966).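 Also: background control endpoint measuring basal TAL promoter reporter mRNA not a specific factor.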 The following applies: HepG2 Attagene cis-factorial TAL promoter reporter; actives raise or lower the signal. The method, boiled down: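 Background-control endpoint: basal TAL promoter reporter transcripts in transiently transfected HepG2, measured 24 h after dosing. Read-out by RT-PCR with fluorescent primer extension and capillary electrophoresis; gain or loss of signal fitted relative to DMSO.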

Assay [9] is described as follows: ATG_TGFb_CIS: Attagene CIS-FACTORIAL HepG2 Assay for human Transforming Growth Factor (TGF) (AID 2282967). The following applies: HepG2 Attagene CIS TGFb reporter, mRNA transcription; actives raise or lower the signal. In a few lines: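 Readout: fluorescently labeled reporter cDNA fragments resolved by capillary electrophoresis after RT-PCR. Transfected HepG2 cells dosed for 24 h; endogenous TF activity at TGFB1-linked cis element; gain or loss fitted relative to DMSO.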

The target of assay [10] is X-box-binding protein 1 (Homo sapiens) (UniProt P17861). Nature of the assay: ATG_Xbp1_CIS: Attagene CIS-FACTORIAL HepG2 Assay for human X-box Binding Protein 1 (XBP1) (AID 2282972). To be noted: HepG2 XBP1 cis-element reporter, Attagene multiplex; actives raise or lower the signal. The method, boiled down:
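Multiplexed cis-reporter readout in transfected HepG2 liver cells. Exposure lasted 24 hours. Activity in either direction was fitted against DMSO as negative control and baseline.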

In assay [11] the target is Transcriptional activator Myb (Homo sapiens) (UniProt P10242). Nature of the assay: ATG_Myb_CIS: Attagene CIS-FACTORIAL HepG2 Assay for human Myeloblastosis (Myb) Proto-Oncogene Transcription Factor (AID 2282986). The following applies: HepG2 Attagene CIS-FACTORIAL Myb reporter transcription; actives raise or lower the signal. The method, boiled down:
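Fluorescence signals from capillary electrophoresis of RT-PCR-amplified reporter cDNA give the read-out. Cells: HepG2 transfected with multiple cis-regulated reporter units. Exposure lasts 24 hours; DMSO defines baseline for gain or loss of signal.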

For assay [12], the target named is Nuclear respiratory factor 1 (Homo sapiens) (UniProt Q16656). Nature of the assay: ATG_NRF1_CIS: Attagene CIS-FACTORIAL HepG2 Assay for human Nuclear Respiratory Factor 1 (NRF1) Orphan Gene (AID 2282987). To be noted: HepG2 NRF1 cis-element reporter, Attagene multiplex; actives raise or lower the signal. The method, boiled down:
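Transcriptional reporter readout, one component of a 52-endpoint multiplexed HepG2 panel. Exposure 24 h; mRNA detected via RT-PCR and fluorescent capillary electrophoresis; fitting in both directions against DMSO.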

Assay [13] concerns the target Myc proto-oncogene protein (Homo sapiens) (UniProt P01106). Nature of the assay: ATG_Myc_CIS: Attagene CIS-FACTORIAL HepG2 Assay for human Myelocytomatosis (Myc) Proto-Oncogene Transcription Factor (AID 2282990). To be noted: HepG2, Attagene cis-reporter transcription factor activity; actives raise or lower the signal. The method, boiled down: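 HepG2 cells transiently transfected with multiple cis-promoter-driven reporter transcription units, so endogenous TF activity is read. After 24 h compound exposure, reporter mRNA was quantified by RT-PCR, 6-FAM labelling, HpaI digestion and capillary electrophoresis; bidirectional fit versus DMSO.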

Assay [14] is described as follows: ATG_NF_kB_CIS: Attagene CIS-FACTORIAL HepG2 Assay for human Nuclear Factor Kappa B (NF-kB) (AID 2282991). The following applies: HepG2 Attagene cis-factorial NF-kB reporter mRNA; actives raise or lower the signal. In a few lines: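 HepG2, transient multi-reporter transfection, cis promoter elements (endogenous TFs). 24 h exposure. Total RNA → RT → PCR → 6-FAM label → HpaI → CE. Gain/loss vs DMSO.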

A short description of assay [15]: ATG_NRF2_ARE_CIS: Attagene CIS-FACTORIAL HepG2 Assay for human Nuclear Factor Erythroid 2 Related Factor 2 (NFR2) response to Antioxidant Response Elements (ARE) (AID 2282992).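 As to AC50: reporter mRNA level measured by RT-PCR and capillary electrophoresis fluorescence.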 To be noted: HepG2 Attagene ARE/NRF2 reporter, transcription factor activity; actives raise or lower the signal. The method, boiled down:
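Endogenous transcription factor activity in human liver HepG2 cells is tracked via a cis-element-driven reporter within a multiplexed set. mRNA induction is read by RT-PCR and capillary electrophoresis after 24 h, with DMSO as baseline.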

Assay [16] can be described thus: ATG_Oct_MLP_CIS: Attagene CIS-FACTORIAL HepG2 Assay for human Octamer-Binding Transcription Factor (Oct) (AID 2282993). The following applies: HepG2 Attagene cis-factorial Oct reporter, mRNA; actives raise or lower the signal. In a few lines: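 Read-out: reporter mRNA via RT-PCR plus capillary electrophoresis of 6-FAM-labelled fragments. Transiently transfected HepG2, 24 h exposure, endogenous TF activity on cis elements. Gain or loss of signal fitted relative to DMSO.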

For assay [17], the target named is Cellular tumor antigen p53 (Homo sapiens) (UniProt P04637). Briefly: ATG_p53_CIS: Attagene CIS-FACTORIAL HepG2 Assay for human p53 Transcription Factor (AID 2282994). The following applies: HepG2 p53 cis-element reporter, Attagene mRNA; actives raise or lower the signal. In a few lines: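 Steps: transfect HepG2 with multiplexed cis reporter constructs; dose chemicals 24 h; extract RNA, reverse-transcribe, PCR-amplify reporter sequences; FAM-label, HpaI-digest, resolve fragments by CE. Activity fitted both directions relative to DMSO.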

The target in assay [18] is Heat shock factor protein 1 (Homo sapiens) (UniProt Q00613). Nature of the assay: ATG_HSE_CIS: Attagene CIS-FACTORIAL HepG2 Assay for human Heat Shock Transcription Factor 1 (HSE) (AID 2282953). To be noted: HepG2 HSE cis-reporter, Attagene RNA transcription; actives raise or lower the signal. The method, boiled down:
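Read-out: fluorescence of reporter-specific RT-PCR fragments separated by capillary electrophoresis. HepG2 carrying transfected cis-element reporter units; 24 h dosing; activity fitted in both directions relative to DMSO baseline.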

The nature of assay [19]: ATG_RORE_CIS: Attagene CIS-FACTORIAL HepG2 Assay for human RAR-related Orphan Receptor Element (RORE) (AID 2282959). The following applies: HepG2 Attagene cis-factorial RORE reporter, mRNA; actives raise or lower the signal. The method, boiled down:
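Fluorescence intensity of reporter-specific cDNA fragments, separated by capillary electrophoresis, gives the signal. Source: HepG2 liver cells transiently transfected with cis-element reporters and exposed 24 h; DMSO-normalized bidirectional fit.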

Assay [20] in a line: ATG_VDRE_CIS: Attagene CIS-FACTORIAL HepG2 Assay for human Vitamin D Receptor Element (VDRE) (AID 2282968). To be noted: HepG2 VDRE cis-reporter transcription, actives raise or lower the signal. The method, boiled down:
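Steps: transfect HepG2 with multiple reporter transcription units; dose chemicals 24 h; isolate RNA; RT-PCR; label with 6-FAM primer extension; HpaI digest; capillary electrophoresis. Curves fitted both directions against DMSO.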

Calls of active or inactive are those of the source. The calls were made as follows: active = hit-call score of the fitted dose curve at least 0.9, where 1 is the maximum; inactive = score below 0.9.

Chain of Transcriptional activator Myb (Homo sapiens) (P10242 whole entry, looked up): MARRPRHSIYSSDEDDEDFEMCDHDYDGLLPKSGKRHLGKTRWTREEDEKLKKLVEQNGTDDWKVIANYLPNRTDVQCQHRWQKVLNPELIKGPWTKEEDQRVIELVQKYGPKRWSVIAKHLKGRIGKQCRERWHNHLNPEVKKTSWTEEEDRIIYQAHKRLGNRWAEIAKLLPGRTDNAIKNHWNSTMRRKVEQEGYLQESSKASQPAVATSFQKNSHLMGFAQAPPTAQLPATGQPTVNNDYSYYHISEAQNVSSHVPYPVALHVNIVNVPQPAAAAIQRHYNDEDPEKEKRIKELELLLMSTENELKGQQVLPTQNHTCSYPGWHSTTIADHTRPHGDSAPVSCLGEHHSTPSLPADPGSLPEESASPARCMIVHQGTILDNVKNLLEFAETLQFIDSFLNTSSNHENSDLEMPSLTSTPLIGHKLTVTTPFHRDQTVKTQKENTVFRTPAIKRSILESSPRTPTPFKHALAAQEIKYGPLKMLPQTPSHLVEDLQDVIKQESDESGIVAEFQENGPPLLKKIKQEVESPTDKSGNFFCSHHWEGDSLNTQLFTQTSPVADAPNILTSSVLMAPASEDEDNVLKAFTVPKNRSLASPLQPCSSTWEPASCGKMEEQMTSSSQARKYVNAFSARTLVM
Chain of Heat shock factor protein 1 (Homo sapiens) (Q00613 whole entry, looked up, the tested form may be a part): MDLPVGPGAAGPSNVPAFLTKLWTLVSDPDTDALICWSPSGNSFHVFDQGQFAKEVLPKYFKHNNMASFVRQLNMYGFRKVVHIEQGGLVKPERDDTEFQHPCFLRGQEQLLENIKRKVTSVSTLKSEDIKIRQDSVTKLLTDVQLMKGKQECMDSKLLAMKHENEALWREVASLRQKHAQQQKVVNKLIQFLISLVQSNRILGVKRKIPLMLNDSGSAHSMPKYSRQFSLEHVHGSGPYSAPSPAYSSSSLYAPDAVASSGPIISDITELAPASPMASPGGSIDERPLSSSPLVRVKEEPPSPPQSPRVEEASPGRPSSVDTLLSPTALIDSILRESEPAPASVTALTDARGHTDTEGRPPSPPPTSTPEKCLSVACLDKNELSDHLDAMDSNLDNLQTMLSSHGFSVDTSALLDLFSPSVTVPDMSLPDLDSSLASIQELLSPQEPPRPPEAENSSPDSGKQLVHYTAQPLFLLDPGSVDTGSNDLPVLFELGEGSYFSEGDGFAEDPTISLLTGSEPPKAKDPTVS
Chain of Nuclear respiratory factor 1 (Homo sapiens) (Q16656 whole entry, looked up): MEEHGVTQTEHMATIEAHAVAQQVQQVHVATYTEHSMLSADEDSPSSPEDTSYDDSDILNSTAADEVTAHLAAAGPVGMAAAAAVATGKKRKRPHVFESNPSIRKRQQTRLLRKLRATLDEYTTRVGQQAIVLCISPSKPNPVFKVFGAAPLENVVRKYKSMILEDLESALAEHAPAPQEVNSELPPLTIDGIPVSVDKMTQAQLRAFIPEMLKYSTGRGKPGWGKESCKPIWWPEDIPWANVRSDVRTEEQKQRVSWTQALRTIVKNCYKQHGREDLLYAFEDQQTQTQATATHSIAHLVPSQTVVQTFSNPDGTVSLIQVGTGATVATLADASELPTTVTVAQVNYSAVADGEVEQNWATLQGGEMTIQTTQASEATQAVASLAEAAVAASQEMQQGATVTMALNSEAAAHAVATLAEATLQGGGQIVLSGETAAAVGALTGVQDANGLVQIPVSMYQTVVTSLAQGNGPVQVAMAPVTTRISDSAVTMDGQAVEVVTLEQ
Chain of Myc proto-oncogene protein (Homo sapiens) (P01106 whole entry, looked up): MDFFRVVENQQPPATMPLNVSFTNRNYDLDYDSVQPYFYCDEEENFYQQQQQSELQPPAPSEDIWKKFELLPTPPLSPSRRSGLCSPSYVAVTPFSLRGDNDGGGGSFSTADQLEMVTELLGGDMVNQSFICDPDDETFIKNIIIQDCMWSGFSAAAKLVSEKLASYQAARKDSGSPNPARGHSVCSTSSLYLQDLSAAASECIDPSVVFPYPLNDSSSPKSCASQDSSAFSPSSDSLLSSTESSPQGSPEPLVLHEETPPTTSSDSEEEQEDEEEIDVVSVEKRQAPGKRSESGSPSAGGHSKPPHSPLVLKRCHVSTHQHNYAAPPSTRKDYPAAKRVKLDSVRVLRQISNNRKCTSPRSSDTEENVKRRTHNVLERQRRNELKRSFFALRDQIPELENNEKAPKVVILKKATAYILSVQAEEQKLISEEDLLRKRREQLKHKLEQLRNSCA
Chain of Hepatocyte nuclear factor 6 (Homo sapiens) (Q9UBC0 whole entry, looked up): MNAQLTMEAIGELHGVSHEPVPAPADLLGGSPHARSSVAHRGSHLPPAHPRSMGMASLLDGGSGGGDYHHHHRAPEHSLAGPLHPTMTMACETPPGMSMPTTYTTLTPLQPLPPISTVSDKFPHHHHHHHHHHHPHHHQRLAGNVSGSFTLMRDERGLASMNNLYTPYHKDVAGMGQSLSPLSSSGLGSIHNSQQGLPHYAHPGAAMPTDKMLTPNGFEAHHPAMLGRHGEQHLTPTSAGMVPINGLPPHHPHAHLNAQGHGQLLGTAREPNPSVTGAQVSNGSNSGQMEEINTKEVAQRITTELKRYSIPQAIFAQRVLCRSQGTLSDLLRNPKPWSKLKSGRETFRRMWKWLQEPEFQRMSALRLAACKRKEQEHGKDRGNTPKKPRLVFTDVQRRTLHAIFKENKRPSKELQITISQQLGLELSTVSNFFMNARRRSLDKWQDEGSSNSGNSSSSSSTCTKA
Chain of Cellular tumor antigen p53 (Homo sapiens) (P04637 whole entry, looked up, the tested form may be a part): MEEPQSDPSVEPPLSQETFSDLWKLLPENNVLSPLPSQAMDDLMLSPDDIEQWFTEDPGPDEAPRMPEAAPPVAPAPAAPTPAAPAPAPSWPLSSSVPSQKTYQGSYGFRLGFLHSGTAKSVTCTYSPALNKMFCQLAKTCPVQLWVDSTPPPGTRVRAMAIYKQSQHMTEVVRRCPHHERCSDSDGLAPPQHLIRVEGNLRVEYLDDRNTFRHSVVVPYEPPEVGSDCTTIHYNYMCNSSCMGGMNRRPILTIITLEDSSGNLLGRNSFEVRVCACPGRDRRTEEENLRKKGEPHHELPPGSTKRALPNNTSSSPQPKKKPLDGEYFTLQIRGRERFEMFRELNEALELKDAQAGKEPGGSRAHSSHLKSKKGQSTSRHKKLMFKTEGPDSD
Chain of Signal transducer and activator of transcription 3 (Homo sapiens) (P40763 whole entry, looked up): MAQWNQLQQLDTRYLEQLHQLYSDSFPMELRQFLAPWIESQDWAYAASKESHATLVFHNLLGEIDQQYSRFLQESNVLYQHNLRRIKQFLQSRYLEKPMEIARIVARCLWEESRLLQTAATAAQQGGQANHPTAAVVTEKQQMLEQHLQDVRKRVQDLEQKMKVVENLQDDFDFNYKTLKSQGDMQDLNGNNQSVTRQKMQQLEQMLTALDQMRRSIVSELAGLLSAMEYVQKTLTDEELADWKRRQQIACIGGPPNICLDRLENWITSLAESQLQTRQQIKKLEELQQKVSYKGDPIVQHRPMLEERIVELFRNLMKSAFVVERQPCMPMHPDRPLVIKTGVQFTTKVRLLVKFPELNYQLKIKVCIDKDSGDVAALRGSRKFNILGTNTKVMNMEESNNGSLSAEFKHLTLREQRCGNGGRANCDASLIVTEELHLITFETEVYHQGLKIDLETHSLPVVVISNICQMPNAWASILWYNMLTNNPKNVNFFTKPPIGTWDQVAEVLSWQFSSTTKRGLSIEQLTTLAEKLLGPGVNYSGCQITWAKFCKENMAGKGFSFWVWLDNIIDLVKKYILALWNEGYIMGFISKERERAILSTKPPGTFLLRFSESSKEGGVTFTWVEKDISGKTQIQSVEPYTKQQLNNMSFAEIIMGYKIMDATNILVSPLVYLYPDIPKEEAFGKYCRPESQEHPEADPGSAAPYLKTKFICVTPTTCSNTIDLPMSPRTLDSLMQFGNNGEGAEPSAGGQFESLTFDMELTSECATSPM
Chain of X-box-binding protein 1 (Homo sapiens) (P17861 whole entry, looked up): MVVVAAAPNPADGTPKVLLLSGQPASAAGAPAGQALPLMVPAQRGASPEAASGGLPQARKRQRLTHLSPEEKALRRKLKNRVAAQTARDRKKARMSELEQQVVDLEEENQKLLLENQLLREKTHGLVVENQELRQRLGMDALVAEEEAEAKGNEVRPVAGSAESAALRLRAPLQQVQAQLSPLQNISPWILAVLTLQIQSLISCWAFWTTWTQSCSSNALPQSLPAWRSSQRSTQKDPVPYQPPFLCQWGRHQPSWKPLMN

In the case of `C=CCO`, the call in assay [1], in assay [2], in assay [3], in assay [4], in [5] and in [6] was inactive. The compound was classed as inactive in assay [7], in assay [8], in assay [9], in [10], in [11] and in assay [12]. Further, the compound was called inactive in assay [13], in assay [14], in assay [15], in assay [16] and in [17].
In the case of `CCC(=O)c1ccc(Cl)cc1`, the compound was called inactive in assay [1], in assay [3], in [4], in [18], in assay [19] and in assay [5]. In addition, the call in [6], in [7], in assay [8], in [9], in [20] and in assay [10] was inactive. Besides, the call in assay [11], in assay [12], in [13], in assay [14], in assay [15] and in assay [16] was inactive.
By AC50 is commonly meant the concentration giving half of the maximal activity seen. For `c1ccc(Nc2ccc3ccccc3c2)cc1`, the outcome in assay [1], in assay [2], in [3], in assay [4], in assay [18] and in [19] was inactive. The call in assay [5], in assay [6], in assay [7], in [8], in [9] and in assay [10] was inactive. Further, the result in assay [11], in assay [12], in assay [13], in assay [14], in [16] and in assay [17] was inactive. For the same compound, the AC50 in assay [15] was 37 µM (active).
In the case of `CCCCCCCCCCCC#N`, the AC50 in assay [1] is 103 µM (active); in [10], 173 µM (active); in assay [14], 131 µM (active); in assay [15], 73.4 µM (active); in assay [16], 141 µM (active). The outcome in assay [2], in [3], in assay [4], in [18], in assay [19] and in assay [6] was inactive. Besides, the compound was called inactive in assay [7], in assay [8], in assay [9], in assay [20], in [11] and in assay [12]. Besides, the result in assay [13] and in [17] was inactive.

For the origin of these results see PubChem BioAssay (EPA / NIEHS).
